Screen size: about 360,000 compounds; about 1,100 (0.31%) were called active. The entries come from a sample that favours actives as a whole. Unmarked numbers belong to inactive results. Rule as the data show it: active = activity change below about -80%; inconclusive = mostly about -51% to -80%; inactive = weaker than that.
% is scaled to controls: 0 for no effect and ±100 for the full control effect.

In the assay the target is RAC-alpha serine/threonine-protein kinase (Homo sapiens) (UniProt P31749). Kind of assay: HTS Assay for Inhibitors of Akt Phophorylation: Primary Screen. The following applies: Neuro2A IGF-stimulated pAkt S473 HTRF, 20 min; at 50 µM, hits give low values. The source says:
The serine/threonine protein kinase Akt (protein kinase B) regulates various cellular processes, including cell survival, growth, proliferation, migration and differentiation. It has been well established that Akt is activated through two essential steps involving membrane translocation and phosphorylation. Cytosolic Akt is recruited to the plasma membrane via the interaction between the PH domain and membrane PIP3 produced by phosphoinositide-3 kinase (PI3K) upon growth factor receptor stimulation. The membrane-Akt interaction results in conformational changes of Akt, enabling its activation through phosphorylation at T308 in the kinase domain and at S473 in the C-terminal hydrophobic motif by PDK1 and mTOR-rictor complex (mTORC2), respectively. […] These findings indicate that S473 phosphorylation, as an important modulator of Akt activation, may be a valuable drug target for cell growth, survival, proliferation and differentiation. These inhibitors also may have significant therapeutic potential with fewer side effects, especially for the conditions involving hyperactive Akt signaling, such as cancer and Alzheimer's disease.
To this end, a miniaturized assay was developed to be screened against the Molecular Libraries Small Molecule Repository (MLSMR).
NIH Chemical Genomics Center [NCGC]
NIH Molecular Libraries Probe Centers Network [MLPCN]
Assay Submitter (PI): Hee-Yong Kim, National Institute on Alcohol Abuse and Alcoholism
3 uL of Neuro2A cell suspension in DMEM containing 0.5% FBS and […] antibiotics mix was plated in a white solid bottom tissue culture-treated 1536-well plate (Greiner Bio-One, Monroe, NC) at 4,500 cells per well and incubated overnight at 37 deg C. 23 nL/well of compound solutions in DMSO was added with Pintool transfer (Kalypsis, San Diego, CA) at single […] final concentration. Then, the cells were stimulated with 1.5 uL of IGF (6 nM final concentration) and incubated at 37 deg C for 20 min. The reaction was terminated by the addition of 1.5 uL blocking reagent mixed with lysis buffer (1:25 correspondingly) provided with HTRF(R) Phospho Akt (Ser473) kit (Cisbio US, Bedford, MA), with following incubation for 50 min at ambient temperature. The detection HTRF conjugates from the kit were prepared according to the protocol, pre-mixed 1:1 prior to dispensing, and 2 uL/well was added with BioRAPTR FRD dispenser (Beckman Coulter). The assay plates were incubated for 24 hours at ambient temperature, and the HTRF fluorescence was measured using Envision plate reader (PerkinElmer) with excitation at 330nm, emission at 615nm (Eu(3)-Cryptate donor signal) and 665nm (d2 acceptor signal). The ratio of […] was calculated for each well.
Turning to `C=CCC1(C(=O)N(C)Cc2ccccc2)CCN(C(=O)OC(C)(C)C)CC1`, the activity change entry was “inactive”. For `CCOc1ccc(N(CC(=O)OC)S(=O)(=O)c2c(C)noc2C)cc1`, the activity change entry was “inactive”. In the case of `COc1cccc(N(C(=O)CNC(=O)c2ccco2)C(C(=O)NC2CCCCC2)c2cccnc2)c1` (configuration not stated), the activity change entry was “inactive”. Turning to `CC1CCN(c2oc(-c3ccccc3F)nc2C#N)CC1`, the activity change result was “inactive”. Regarding `O=C(Cn1cc(C(=O)c2cccs2)c2ccccc21)NCc1cccs1`, the activity change was -110% (active).

Turning to `O=C(C(=O)N1CCN(c2ccccc2)CC1)c1ccc2c(c1)OCO2`, the activity change entry is “inactive”.

In the case of `COC(=O)[C@@]12C[C@@H](CC(=O)NCCCCc3ccccc3)C(=O)N(CCc3ccc(OC)c(OC)c3)C1=CCC(C)(C)C2`, the activity change entry was “inactive”. For the molecule `COc1ccc2ccccc2c1CNCc1ccccn1`, the activity change result is “inactive”.

Consider `Cc1cccc(NC(=O)COC(=O)CCc2ccccc2)c1C`, for which the activity change result was “inactive”. In the case of `CC(C)CC1(C)NC(=O)N(CC(=O)Nc2ccc3c(c2)OCCO3)C1=O` (configuration not stated), the activity change entry is “inactive”.

For `CCOC(=O)CSc1nnc(CNc2ccc(F)cc2)o1`, the activity change entry is “inactive”. The same measure for `C=C1C(=O)OC2C1CCC(C)=CCCC1(C)OC21` (configuration not stated): “inactive”. The result for `Cc1noc(COc2ccccc2OCc2onc(C)c2Cl)c1Cl` reads -112% (active); that for `O=C1Nc2ccccc2-n2nnnc2C1N1CCN(c2cccc(C(F)(F)F)n2)CC1` (configuration not stated), “inactive”; that for `O=C(NCc1ccccc1)[C@H]1C[C@@H]1[C@H](NP(=O)(c1ccccc1)c1ccccc1)c1ccccc1`, “inactive”. The same measure for `O=C(C(Cc1ccccc1)n1cccc1)N1CCN(C2CCCCC2)CC1` (configuration not stated): “inactive”; for `Cc1ccc(Cl)c(OCC(=O)N2CCc3ccccc3C2)c1`: “inactive”; for `Cc1ccc(F)cc1NC(=O)CSCc1c(C)noc1C`: “inactive”.

On to `Cc1cccc(C(=O)Nc2ccc(Oc3cnccn3)cc2)c1`, for which the activity change entry was “inactive”. Consider `COc1ccc(C)cc1NC(=O)CCS(=O)(=O)c1cccc2nonc12`, for which the activity change was 16.6%.

As for `CC(C)(Oc1ccc(Cl)cc1)C(=O)OCC(=O)NCCc1ccc(S(N)(=O)=O)cc1`, the activity change entry is “inactive”. For `Cc1cc(NC(=O)CSc2nc3c(cc2C#N)CCCCC3)no1`, the activity change entry was “inactive”. As to `Cc1cccc(C)c1NC(=O)CCS(=O)(=O)c1cccc2nsnc12`, the activity change was -101% (active). On to `CC(C)c1nc(SCC(=O)Nc2cccc(C(=O)O)c2)c2c3c(sc2n1)CCCC3`, for which the activity change entry is “inactive”. With `O=C(c1ccc2c(c1)N(Cc1ccc(F)cc1)C(=O)c1ccccc1S2(=O)=O)N1CCN(c2ccccn2)CC1`, the activity change entry was “inactive”.

In the case of `COc1nc(Oc2ccc(=O)n(C)n2)nc(N(C)C)n1`, the activity change was 6.07%. Turning to `COCCNC(=O)Cn1cc(C(=O)c2cccs2)c2ccccc21`, the activity change was -3.12%. The same measure for `N#Cc1nc(Cc2cccc3ccccc23)oc1NCc1ccc2c(c1)OCO2`: -4.85%; for `COC(=O)c1c(NC(=O)CCN2CCOCC2)sc2c1CCCC2`: “inactive”; for `COc1ccc(N2c3ccccc3CN(Cc3ccccc3)[C@@H](C)[C@H]2Cc2ccc(-c3ccccc3)cc2)cc1`: “inactive”. On to `O=C1C(=O)N(CCN2CCOCC2)C(c2ccccn2)/C1=C(/O)c1ccc(Cl)cc1` (configuration not stated), for which the activity change was -111% (active). For `CCN(C(=O)COC(=O)c1cc(NS(=O)(=O)c2ccc(Cl)c([N+](=O)[O-])c2)ccc1O)C1CCCCC1`, the activity change entry was “inactive”. For the molecule `Cc1cccc(C(=O)Nc2ccc3c(c2)C(=O)N(CC(C)C)C3=O)c1`, the activity change result is “inactive”. For `Cc1ccccc1NC(=O)c1ccccc1`, the activity change is -122% (active). The same measure for `C=CCNC(=O)CCCOc1cccc(C)c1`: 3.56%; for `Cc1cc(Cl)ccc1OCc1nc(-c2ccncc2)no1`: “inactive”. The result for `COC(=O)[C@@]12C[C@@H](CC(=O)NCc3cccc(C(F)(F)F)c3)C(=O)N(Cc3ccco3)C1=CCC(C)(C)C2` reads “inactive”; that for `O=C1C(=O)N(CCN2CCOCC2)C(c2cccc(Cl)c2)/C1=C(/O)c1ccc2c(c1)OCO2` (configuration not stated), “inactive”; that for `CS(=O)(=O)N1CCN=C1SCc1ccc(F)cc1`, “inactive”. Regarding `N#Cc1nc(Cc2ccccc2)oc1NCCc1ccccc1`, the activity change is -105% (active). With `CC1(C(=O)NCc2ccccc2)CN(S(C)(=O)=O)CC(=O)N1CC(F)(F)F` (configuration not stated), the activity change result is “inactive”. The same measure for `CC(=O)Cc1nsc(NC(=O)c2ccc(COc3ccc(C)cc3)o2)n1`: “inactive”; for `O=C(C[C@H]1CC[C@H]2[C@@H](COC[C@H](O)CN2C(=O)c2ccccn2)O1)N1CCN(c2ccccc2)CC1`: “inactive”; for `COC(=O)[C@]12CCCCC=C1N(Cc1ccc3c(c1)OCO3)C(=O)[C@H](CC(=O)NCc1cccs1)C2`: “inactive”. Take `Cc1cccc(NC(=O)CSC(N)=O)c1C`: the activity change was -113% (active).

Regarding `COc1ccc(C2CC(=O)Nc3sc(=N)c4c(N)c(C#N)c(N)nc4c32)cc1OC` (configuration not stated), the activity change entry was “inactive”. The result for `Cc1[nH]c(=O)c(C(=O)/C=C/c2ccccc2)c2c1CCCC2` reads -93.4% (active).

As to `CN1OC[C@@H]2CN[C@H](c3ccc(-c4ccccc4)cc3)C[C@@H]21`, the activity change entry was “inactive”.

Consider `Cc1ccccc1CN1C(=O)CSCC1(C)C(=O)Nc1c(C)cccc1C` (configuration not stated), for which the activity change entry was “inactive”.

In the case of `CC(=O)Cc1nsc(NC(=O)c2ccc(Cl)cc2Cl)n1`, the activity change entry was “inactive”. As for `Cc1cccc(C2C3=C(CCCC3=O)N=C3c4ccccc4C(=O)C32)c1` (configuration not stated), the activity change result is “inactive”. The result for `OCCC#Cc1ccc(N2C(c3ccsc3)=Cc3ccc(F)cc3C2c2c[nH]c3ccccc23)cc1` (configuration not stated) reads “inactive”; that for `CCOC(=O)NC(=O)CSc1nnc(SCCC(=O)O)s1`, “inactive”; that for `O=C(Cc1cccs1)Nc1ccc([N+](=O)[O-])cc1`, “inactive”.

On to `CCN(CC)C(=O)CSc1ncnc2c1cnn2-c1ccccc1`, for which the activity change is -110% (active). Take `CCC(c1nnnn1Cc1ccco1)N(CCc1ccccc1)Cc1cc2cccc(C)c2[nH]c1=O` (configuration not stated): the activity change is -20.5%. Turning to `Cc1ccc(F)cc1NC(=O)Cc1nn(C)c(=O)c2ccccc12`, the activity change was -106% (active).

Take `CCCc1nnc(NC(=O)CCC(=O)N2CCN(S(=O)(=O)c3ccc(OC)cc3)CC2)s1`: the activity change result was “inactive”. With `FC(F)(F)c1cc(-c2ccco2)nc(NCc2ccc(Cl)cc2)n1`, the activity change was -102% (active).

In the case of `CC(C)(C)n1c(=O)[nH]c2c(c1=O)CCC2`, the activity change was -114% (active). The result for `Cc1cc(C)cc(NS(=O)(=O)c2ccc(Oc3ncc(C(F)(F)F)cc3Cl)cc2)c1` reads -13.6%; that for `Cc1cccc(NC(=O)Cn2cc(C(=O)c3ccco3)c3ccccc32)c1`, 11.5%.

Source of the values: PubChem BioAssay AID651550 (National Center for Advancing Translational Sciences (NCATS), 2012).
